Compound activity from PubChem.
KCNQ2 inh = inhibitors of rat KCNQ2 potassium channel | CHO-K1 KCNQ2, FluxOR thallium flux, 20 min; hits give low values | 310,000 compounds, 1.1% hits | AID 2156 | O88943 | B-score at 10 µM;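 active = fluorescence ratio B-score at most minus 3 library SDs, with starting brightness B-score within 2 library SDs, cut at about -5.5 in these data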
Target sequence (O88943 whole entry, looked up): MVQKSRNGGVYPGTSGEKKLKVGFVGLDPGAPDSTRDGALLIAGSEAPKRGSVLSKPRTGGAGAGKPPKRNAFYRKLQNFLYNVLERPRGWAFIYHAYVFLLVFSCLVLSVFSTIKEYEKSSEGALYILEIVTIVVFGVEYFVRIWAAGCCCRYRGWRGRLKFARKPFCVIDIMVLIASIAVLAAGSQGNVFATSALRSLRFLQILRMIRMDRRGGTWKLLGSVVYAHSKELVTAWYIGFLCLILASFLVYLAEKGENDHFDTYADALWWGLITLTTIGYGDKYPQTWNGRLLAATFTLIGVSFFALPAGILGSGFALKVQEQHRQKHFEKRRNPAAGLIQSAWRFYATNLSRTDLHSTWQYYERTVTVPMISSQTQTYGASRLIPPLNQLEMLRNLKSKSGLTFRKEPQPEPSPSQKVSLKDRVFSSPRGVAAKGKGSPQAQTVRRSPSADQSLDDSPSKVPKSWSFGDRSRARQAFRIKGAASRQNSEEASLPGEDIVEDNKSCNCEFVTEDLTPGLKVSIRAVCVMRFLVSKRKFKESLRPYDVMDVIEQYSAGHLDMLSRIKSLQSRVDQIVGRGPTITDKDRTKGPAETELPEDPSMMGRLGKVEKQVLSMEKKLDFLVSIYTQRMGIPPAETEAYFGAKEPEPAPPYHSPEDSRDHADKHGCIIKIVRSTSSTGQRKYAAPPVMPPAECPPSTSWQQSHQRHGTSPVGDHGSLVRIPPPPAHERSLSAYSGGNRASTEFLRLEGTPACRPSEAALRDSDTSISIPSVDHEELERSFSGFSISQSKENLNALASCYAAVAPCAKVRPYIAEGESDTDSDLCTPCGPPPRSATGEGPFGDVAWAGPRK
KCNQ2 pot = enhances the rat KCNQ2 potassium channel; B-score at 10 µM; O88943; 310,000 compounds, 0.54% hits; CHO-K1 KCNQ2, FluxOR thallium flux fluorescence; hits give high values;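 active = fluorescence ratio B-score at least 3 SD of library B-scores, with initial fluorescence B-score within 3 of them, cut at about 5.3 in these data; same plate scores as AID 2156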;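 also: B-score of peak minus minimum over baseline fluorescence ratio after K+ and Tl+ stimulus; positive B-score means potentiation of KCNQ2 with more thallium influx and brighter signal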
Of the large screens only hits and unclear results are named; the others gave an inactive call. Shown are actives, neighbours in structure and some others; about 1.6% of the full set was active somewhere.

Cc1ccc(NC(=O)c2cc(-c3ccccc3)nn2-c2ccccc2)c(Br)c1	none (no result: KCNQ2 pot)
Cc1cccc(N2CCN(C(=O)Cc3c(C(=O)O)[nH]c4ccc(Cl)cc34)CC2)c1C	KCNQ2 pot 7
COc1cccc(CNCc2ccc(OC)c3ccccc23)c1OC	none
Cc1oc2c(c1C(=O)c1ccccc1)C(=O)C(=O)c1ccccc1-2	KCNQ2 inh -7.2
Cc1ccccc1OCCn1cc(C=O)c2ccccc21	none
COc1ccc(CNC(=O)[C@H](C)NC(=O)N2CCn3c2nc2ccccc23)cc1	none
COCCC(=O)N1CCC(Oc2ccc(C(=O)NCCC3=CCCCC3)cc2)CC1	none (no result: KCNQ2 pot)
Cc1cc(C)cc(NC(=O)C(OC(=O)C2=COCCO2)c2ccccc2)c1 (stereo not given)	KCNQ2 inh -6.6
O=[N+]([O-])c1ccc2c(c1)C=C1CCCCC1(N1CCCCC1)O2 (stereo not given)	KCNQ2 inh -5.7
COC(=O)c1cn(NC(=O)Cc2ccc(Cl)cc2)c(=O)c2ccccc12	KCNQ2 pot 18.1
FC(F)(F)c1ccc(C2[C@H]3CN(Cc4ccc(-c5ccccc5)cc4)[C@H](c4ccccc4)C34CC2(c2cccnc2)C4)cc1 (stereo not given in full)	none
O=C(NC(=S)Nc1nc2ccccc2s1)c1cccs1	KCNQ2 pot 6.76
CCCCCC(=O)Nc1cccc2ccccc12	KCNQ2 pot 5.7
Cc1ccc(C(=O)COC(=O)C2C3C=CC(C3)C2C(=O)OCC(=O)c2ccc(C)c(C)c2)cc1C (stereo not given)	KCNQ2 inh -7.5
Cc1sc(NC(=O)C2CSC3(C)CCC(=O)N23)nc1-c1ccc(F)cc1 (stereo not given)	none (no result: KCNQ2 pot)
COC(=O)c1cc(=O)n(Cc2ccco2)c(=Nc2ccc(F)cc2)s1	KCNQ2 inh -6
COc1ccc(NC(=O)CN(C)C(=O)/C=C/c2cn(-c3ccccc3)nc2-c2ccc(C)cc2)cc1	none (no result: KCNQ2 pot)
CCN1CCN(C(=O)CCc2nnc(CCCCc3ccccc3)o2)[C@@H](C)C1=O	none
COc1ccc(/C=N/NC(=S)SC)cc1OC	none
CCn1c(SCC(=O)NC(=O)NCc2ccco2)nc2sc(C)c(C)c2c1=O	KCNQ2 pot 6
N/C(=N\c1nc2c(c(=O)[nH]1)CCC2)Nc1ccccc1	none
CCOC(=O)C1=C(COC(=O)COc2ccc(Br)cc2)NC(=O)NC1C (stereo not given)	none
CCCCCNS(=O)(=O)c1cc2c3c(c1)CCC(=O)N3CCC2	none
CCCc1cc(=O)oc2cc(OCC(=O)NCC(O)c3ccccc3)ccc12 (stereo not given)	none (no result: KCNQ2 pot)
Cc1ccc(NC(=O)c2ccc([N+](=O)[O-])cc2Cl)nc1	none
CCCCN(C)CC(O)Cn1cc(/C=C/C(=O)c2ccc(OCC)cc2)c2ccccc21 (stereo not given)	KCNQ2 inh -6.7
COc1cccc(-n2nc(-c3ccnn3-c3ccc(C)cc3)c(=O)n(C)c2=O)c1	none
COc1ccccc1NC(=O)N(Cc1ccco1)Cc1cc2cc(C)cc(C)c2[nH]c1=O	KCNQ2 inh -6
CC(NC(=O)/C(C#N)=C/c1cn[nH]c1-c1ccccc1)c1ccccc1 (stereo not given)	none (no result: KCNQ2 pot)
Cc1cc(C)c(NC(=O)c2ccccc2CCc2ccccc2)c(C)c1	none (no result: KCNQ2 pot)
CCCCCCCCCC(=O)N1c2ccccc2NC(=O)C1CC(=O)Nc1ccc(C(=O)O)cc1 (stereo not given)	none
C=CCn1cnc2c(c1=O)c1nc3ccccc3nc1n2/N=C/c1cc(OC)c(OC)c(OC)c1	KCNQ2 inh -7.86
O=S(=O)(NCCCN1CCOCC1)c1ccc(Cl)cc1	KCNQ2 pot 8
Cc1sc2nc(SCC(N)=O)n(-c3ccccc3)c(=O)c2c1C	none (no result: KCNQ2 pot)
N#CC(C(=O)NCCc1ccccc1)c1nc2ccccc2nc1N1CCCCC1 (stereo not given)	none (no result: KCNQ2 pot)
CN1/C(=C\C(=O)c2cccnc2)C(C)(C)c2ccccc21	none (no result: KCNQ2 pot)
N#CCN1C(=O)NC2(CCCc3sccc32)C1=O (stereo not given)	none
Cc1ccc(C(C(=O)NC2CCCC2)N(CCCO)C(=O)Cn2nnc(-c3ccc(C)o3)n2)cc1 (stereo not given)	none
Clc1cccc(CN2CCc3c([nH]c4ccccc34)C2)c1	none (no result: KCNQ2 pot)
O=C(N1CCOCC1)N1c2ccccc2Sc2ccccc21	none (no result: KCNQ2 pot)
O=C(NCc1cccnc1)Nc1ccc(Cl)cc1	none (no result: KCNQ2 pot)
C[C@@]12CCC=C[C@H]1[C@H](c1ccc(C(F)(F)F)cc1)N(Cc1ccccc1)C2=O	none (no result: KCNQ2 pot)
O=c1ccc(C(F)(F)F)cn1Cc1cc(=O)n2cc(Br)ccc2n1	none
Cc1ccc(SCCC(=O)NCCSCc2ccccc2C)cc1	KCNQ2 inh -7.8
CC(NC(=O)C12CC3CC(CC(C3)C1)C2)c1ccc(F)cc1 (stereo not given)	none
Cc1nc2ccccn2c1C(=O)Nc1ccc(Cl)cc1	none
CCCCC(O)(CCCC)C(=O)NN(C(=O)OC)c1ccccc1	none (no result: KCNQ2 pot)
Cc1ccc(C)c2[nH]c(=O)c(CN(Cc3ccco3)C(=O)Nc3ccccc3)cc12	KCNQ2 inh -5.6
Fc1ccc2nc(Nc3nc4c(F)cc(F)cc4s3)sc2c1	none
Cc1cc(C)cc(NC(=O)c2cc(C)nc3ccccc23)c1	none
Cc1cc(N/N=C2\CC(C)CC(C)(C)C2)nc2ccccc12 (stereo not given)	KCNQ2 inh -5.6
Cc1cccc(NC(=S)NCC(C)CSc2ccc(Cl)cc2)c1 (stereo not given)	none
Cc1nc2c(C(=O)NCCc3ccccc3Cl)c[nH]n2c(=O)c1Cl	KCNQ2 pot 7.2
Cc1cc(C)cc(NC(=O)c2ccc(Cn3nc(C)c(Cl)c3C)o2)c1	none (no result: KCNQ2 pot)
O=C(Nc1nccs1)c1cncc(Br)c1	none (no result: KCNQ2 pot)
CN(CC(=O)Nc1c(Cl)cccc1Cl)C(=O)c1cc(-c2cccs2)nn1-c1ccccc1	none (no result: KCNQ2 pot)
Cc1ccc(C2(c3ccc(C)cc3)CC2C(=O)Nc2ccc([N+](=O)[O-])cc2O)cc1 (stereo not given)	KCNQ2 inh -7.76
CCc1ccc2c(CN3CCc4ccccc43)cc(=O)oc2c1	KCNQ2 inh -5.6
CCN1CCC(N2CCN(c3ccccc3OC)CC2)CC1	none
CC(=O)c1cccc(S(=O)(=O)NCC(C)(C)N2CCOCC2)c1	none
N=c1n(CCN2CCCCC2)c2ccccc2n1CC(O)COc1ccccc1 (stereo not given)	none (no result: KCNQ2 pot)
O=C(COc1ccccc1)NC(=S)N1CCc2ccccc21	KCNQ2 pot 10
O=[N+]([O-])c1ccc(S(=O)(=O)Nc2ccc(S(=O)(=O)N3CCCC3)cc2)cc1	none
COc1cccc(OCc2cc(C(=O)NCC3CCCCC3)no2)c1	none (no result: KCNQ2 pot)
Cc1cccc(C)c1OCc1cc(C(=O)N(Cc2c(C)nn(C)c2C)C2CC2)no1	none
CCCCN(C(=O)CNC(=O)c1ccco1)C(C(=O)NC1CCCCC1)c1cccnc1 (stereo not given)	none
CN(C)CCN(C(=O)C1CCN(S(=O)(=O)c2cccs2)CC1)c1nc2c(F)cccc2s1	none (no result: KCNQ2 pot)
COc1cc(NC(=S)NCCc2ccccc2)c(OC)cc1NC(=O)C(C)C	KCNQ2 inh -5.84
Cc1ccc2[nH]c(=O)c(C(c3nnnn3C3CCCC3)N3CCCc4ccccc43)cc2c1 (stereo not given)	none
Cc1ccc(C(=O)N2CCC3(CC2)Oc2ccc(Cl)cc2C(=O)C32CC(c3cccnc3)=NO2)s1 (stereo not given)	none (no result: KCNQ2 pot)
Cc1ccc(NC(=O)CN2CCCC2)c2c1CC(C)(C)O2	none
N#CNC(=Nc1ccc(Cl)cc1)Oc1ccccc1	none
COc1ccccc1NC(=O)CN(Cc1ccco1)C(=O)c1cc2ccccc2o1	KCNQ2 inh -7.6
